Hit rate of the full screen: of about 220,000 compounds, about 910 (0.41%) were called active. Shown is part of a subset that was picked to be rich in actives. Measured potencies and affinities stand elsewhere. Values without a mark were called inactive.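 Rule for the calls: active = primary inhibition above the hit cutoff, then over 50% inhibition at one or more dose response concentrations (cut at about 23% in these data, passing the limit was not always enough); inconclusive = conflicting primary data, or primary hits not chosen for dose response; inactive = low primary inhibition, or under 50% at every dose.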
Molecular target: Aminopeptidase N (Plasmodium falciparum (isolate 3D7)) (UniProt O96935)
Assay: malaria alanyl aminopeptidase activity blockers – biochemical, fluorogenic H-Leu-NHMec substrate, 1536-well (AID 1445);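 note: plate controls were DMSO full reaction for no effect and no enzyme background for full effect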
Conditions: recombinant M1AAP, H-Leu-NHMec fluorogenic kinetic assay; at 30 µM, stronger effect = higher value unless noted

Aminopeptidase N (Plasmodium falciparum (isolate 3D7)), sequence (O96935 whole entry, looked up): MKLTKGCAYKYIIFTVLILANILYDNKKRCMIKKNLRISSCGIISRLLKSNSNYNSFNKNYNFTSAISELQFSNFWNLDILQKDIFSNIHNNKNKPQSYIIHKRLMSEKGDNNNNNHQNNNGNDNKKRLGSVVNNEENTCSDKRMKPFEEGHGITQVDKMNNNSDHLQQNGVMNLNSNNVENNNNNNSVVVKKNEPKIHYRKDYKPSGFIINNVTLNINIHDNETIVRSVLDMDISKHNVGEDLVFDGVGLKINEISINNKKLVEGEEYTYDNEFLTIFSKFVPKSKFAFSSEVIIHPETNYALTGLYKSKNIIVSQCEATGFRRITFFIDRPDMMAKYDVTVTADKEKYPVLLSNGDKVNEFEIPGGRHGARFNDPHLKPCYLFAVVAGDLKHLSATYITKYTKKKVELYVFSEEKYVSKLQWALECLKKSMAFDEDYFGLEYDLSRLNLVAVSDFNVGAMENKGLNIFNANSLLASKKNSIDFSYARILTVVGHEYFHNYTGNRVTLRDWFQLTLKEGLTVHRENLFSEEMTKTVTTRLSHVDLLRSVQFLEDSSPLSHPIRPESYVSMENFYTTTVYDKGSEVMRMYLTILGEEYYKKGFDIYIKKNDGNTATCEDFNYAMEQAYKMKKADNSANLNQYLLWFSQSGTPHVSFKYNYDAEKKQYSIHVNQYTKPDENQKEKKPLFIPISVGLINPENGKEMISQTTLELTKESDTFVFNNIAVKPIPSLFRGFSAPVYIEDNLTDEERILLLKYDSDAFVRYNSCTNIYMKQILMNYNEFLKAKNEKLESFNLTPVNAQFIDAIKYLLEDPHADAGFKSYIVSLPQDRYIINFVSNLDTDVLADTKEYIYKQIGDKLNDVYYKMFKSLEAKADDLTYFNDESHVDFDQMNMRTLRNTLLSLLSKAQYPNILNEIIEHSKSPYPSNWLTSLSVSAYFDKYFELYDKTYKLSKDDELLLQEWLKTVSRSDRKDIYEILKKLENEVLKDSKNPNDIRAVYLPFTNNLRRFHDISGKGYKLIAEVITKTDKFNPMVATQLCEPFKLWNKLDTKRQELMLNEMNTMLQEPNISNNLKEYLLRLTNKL

First: COc1ccccc1CCNS(=O)(=O)c1cn(C)c(=O)n(C)c1=O
Second: COC(=O)c1cn(NC(=O)Cc2ccccc2OC)c(=O)c2ccccc12
The inhibition of the first is lower: -3.3% for the first, 3.77% for the second.

Compared with `CC(CCC(=O)O)C1CC[C@@]2(C)C3C(=O)CC4C(C)(C)C(O)CC[C@]4(C)C3C(=O)C[C@]12C` (some centres undefined), `C[C@H](CCC(=O)O)[C@H]1CC[C@H]2[C@@H]3C(=O)C[C@@H]4CC(=O)CC[C@]4(C)[C@H]3CC(=O)[C@]12C` is higher in inhibition: 3% for the first, 7.14% for the second.

Compared with `C/C(Cl)=C\Cn1c(O)c(N=O)c2ccccc21`, `C=CCn1c(O)c(N=NC(=O)OCC)c2ccccc21` is higher in inhibition: -2.4% for the first, 12.7% for the second.

Compared with `CCn1c(O)c(N=NC(=O)Cn2ccc(C(F)(F)F)n2)c2ccccc21`, `CCC(C)NC(=O)CSc1nc2ccsc2c(=O)n1NC(=O)c1ccccc1` (centres undefined) is higher in inhibition: 5.05% for the first, 15.2% for the second.

Going from `O=C(N/N=C/c1ccc(Cl)s1)c1ccccc1[N+](=O)[O-]` to `O=C(NN1C(=O)c2ccccc2NC1c1ccoc1)c1ccc([N+](=O)[O-])cc1` (centres undefined), the inhibition falls from 9.55% to 4.32%.

First: Cc1c(C)c2ccc(Oc3ccc([N+](=O)[O-])cc3C(F)(F)F)c(C)c2oc1=O
Second: O=C(NN1C(=O)c2ccccc2NC1c1ccco1)c1ccc([N+](=O)[O-])cc1 (centres undefined)
The inhibition of the first is lower: 6.61% for the first, 8.9% for the second.

First: Cc1cc(SCC(=O)N2CCC(c3noc4ccc(F)cc34)CC2)nc2ccccc12
Second: Cc1sc2ncnc(SCC(=O)N3CCC(c4noc5ccc(F)cc45)CC3)c2c1C
The inhibition of the first is higher: 7.53% for the first, 1.38% for the second.

First: CC(=O)Oc1c(-c2ccco2)oc2ccccc2c1=O
Second: O=C(O)COc1c(-c2ccco2)oc2ccccc2c1=O
The inhibition of the first is higher: 30.4% for the first, 9.28% for the second.

Compared with `Cn1c(SCc2nc(-c3ccccc3)no2)nnc1-c1cccs1`, `Cn1c(SCc2ccccc2)nc2ccsc2c1=O` is higher in inhibition: -3.32% for the first, 2.71% for the second.

First: N/C(=N\OC(=O)c1cnn(-c2ccccc2)c1C(F)(F)F)c1ccc(C(F)(F)F)cc1
Second: O=C(NN1C(=O)c2ccccc2NC1c1ccccn1)c1ccc(Br)cc1 (centres undefined)
The inhibition of the first is higher: 13.2% for the first, 8.07% for the second.

Going from `O=C(NN1C(=O)c2ccccc2NC1c1ccccn1)c1ccc([N+](=O)[O-])cc1` (centres undefined) to `O=C(NN1C(=O)c2ccccc2NC1c1ccco1)c1ccc(Br)cc1` (centres undefined), the inhibition rises from 2.53% to 5.55%.

Going from `CC(=O)NN1C(=O)c2ccccc2NC1c1ccoc1` (centres undefined) to `O=C(CSc1nc2ccsc2c(=O)n1Cc1ccccc1)NCc1ccco1`, the inhibition falls from 4.92% to -0.89%.

First: CCCc1[nH]nc2c1C1(CCN(C(=O)OCc3ccccc3)CC1)C(C#N)=C(N)O2
Second: Cc1ccc(SCc2[nH]nc3c2C2(C(=O)N(C)c4ccccc42)C(C#N)=C(N)O3)cc1 (centres undefined)
The inhibition of the first is lower: 3.73% for the first, 5.03% for the second.

Going from `O=C1OCC=C1NNC(=O)c1cccnc1` to `CCCN(CCC)C(=O)CSc1nc2ccsc2c(=O)n1NC(=O)c1ccccc1`, the inhibition falls from 4.75% to 2.56%.

Going from `Cc1ccc(CNC(=O)CSc2nc3ccsc3c(=O)n2Cc2ccccn2)cc1` to `Cc1ccc(CNC(=O)CSc2nc3ccsc3c(=O)n2Cc2ccc(C(=O)O)cc2)cc1`, the inhibition rises from 15.8% to 33.8%.

Going from `COc1ccc(-n2c(SCC(=O)NCCC(C)C)nc3ccsc3c2=O)cc1` to `COc1ccc(C(=O)Nn2c(SCC(=O)NCc3ccco3)nc3ccccc3c2=O)cc1`, the inhibition rises from -0.48% to 1.81%.

First: CC1(C)Cc2c(sc(/N=C/N3CCCCC3)c2C#N)C(C)(C)N1
Second: CC(C)Cc1nc2oc3c(=O)[nH]cnc3c2c2c1CCCC2
The inhibition of the first is higher: 6.45% for the first, -0.28% for the second.

Compared with `COc1ccc(/C=C/C(=O)NCC2COc3ccccc3O2)c(OC)c1` (centres undefined), `COc1ccc(Cl)cc1NC(=O)CNc1ccccc1CN(C)C1CCCCC1` is higher in inhibition: 6.8% for the first, 10.4% for the second.

First: COC(=O)c1ccc(COc2ncnc3c(Cl)cc(Cl)cc23)o1
Second: Oc1c(Cl)cc(Cl)cc1C=Nc1ccc(Br)cc1
The inhibition of the first is lower: 1.47% for the first, 12.1% for the second.

First: COc1ccc(C)cc1NC(=O)Cn1cnnn1
Second: CC(C)C(=O)NCCc1nc2ccccc2n1CCCOc1ccc(Cl)cc1
The inhibition of the first is lower: 2.9% for the first, 10.4% for the second.

Compared with `S=C(c1ccc(Br)cc1)N1CCN(Cc2ccccc2)CC1`, `O=C(NCCn1ccc2ccccc21)c1ccc(S(=O)(=O)N2CCOCC2)cc1` is lower in inhibition: 12.5% for the first, 8.48% for the second.

Going from `CCc1n[nH]c(=S)n1/N=C/c1ccccc1OCc1ccc(Cl)cc1` to `O=C(CC(C(=O)O)c1ccccc1)c1cccs1` (centres undefined), the inhibition falls from 3.79% to 3.01%.

First: CSc1n[nH]c(NC(C)=O)n1
Second: CN(C)C(=O)N1CCCC(C(=O)NCCc2ccccc2)C1 (centres undefined)
The inhibition of the first is lower: 2.22% for the first, 2.4% for the second.

Going from `C/C(=N\O)c1cc(Cl)cc(Cl)c1O` to `O=C(NC1CCN(C(=S)NCCc2ccccc2)CC1)C1CCCCC1`, the inhibition falls from 10.5% to -6.9%.

In the case of `O=C(NCCc1ccccc1)C1CCCN(C(=O)NC2CCCCC2)C1` (centres undefined), the inhibition is reported as 28.2% (active).

Reference: PubChem BioAssay AID1445 (SRMLSC, 2008)
